Among the test systems are SR leukemia; RPMI-8226 leukemia; OVCAR-8 ovarian; OVCAR-5 ovarian; OVCAR-4 ovarian; SK-OV-3 ovarian; OVCAR-3 ovarian; HS 578T breast; NCI/ADR-RES ovarian; T-47D breast; BT-549 breast; MDA-MB-435 melanoma; SW-620 colon; MCF7 breast; HCT-116 colon; HCC-2998 colon; KM12 colon; IGROV1 ovarian.
Holding throughout (test): NCI-60 one-dose screen, 48 h (100 = growth as untreated, 0 = no growth, -100 = all killed)
Common to all, as to conditions: 10 µM

Each structure is given as a SMILES string. About 83,000 compounds went through this panel and 20% of them were active in at least one assay; those are over-represented in the sample as a whole.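 Interpretation: 100, growth as untreated; towards 0, rising growth inhibition; 0, no net growth; 0 to -100, cell death. Compounds scoring below 10 were considered active.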 Unmarked numbers belong to inactive results. Calls of active or inactive are those of the source.

Regarding `CCn1nc(-c2ccccn2)c2cccnc2c1=S`, the growth is 61.6% in the experiment on SR leukemia; 55.2% with RPMI-8226 leukemia; 79.5% in the experiment with OVCAR-8 ovarian; 97% with OVCAR-5 ovarian; 26.5% in the experiment on OVCAR-4 ovarian; 94.7% with SK-OV-3 ovarian. Besides, the growth in the experiment on OVCAR-3 ovarian is 15.4%; with HS 578T breast, 96.6%; in the experiment on NCI/ADR-RES ovarian it was 91.5%; in the experiment with T-47D breast, 42%; in the experiment with BT-549 breast, 104%; in the experiment with MDA-MB-435 melanoma it was 81.2%. Moreover, the growth was 79.4% with SW-620 colon; 7.88% (active) in the experiment on MCF7 breast; 17.1% with HCT-116 colon; 72.4% in the experiment with HCC-2998 colon; 72.8% in the experiment on KM12 colon.
Consider `CCCCCCN=C(N)CCCCCCCCCCC(N)=NCCCCCC`, for which the growth in the experiment on SR leukemia was 61.7%; in the experiment on RPMI-8226 leukemia, 28.8%; in the experiment with OVCAR-8 ovarian it was 21.8%; with OVCAR-5 ovarian, 49.1%; in the experiment with OVCAR-4 ovarian, 27.6%; with SK-OV-3 ovarian, 31.3%. Moreover, the growth in the experiment on OVCAR-3 ovarian was 20%; in the experiment on HS 578T breast, 26.6%; with NCI/ADR-RES ovarian, 84%; in the experiment with T-47D breast, 12.2%; in the experiment on BT-549 breast it was 39.4%; with MDA-MB-435 melanoma, 38.9%. For the same compound, the growth is 22.4% in the experiment with SW-620 colon; 14.9% in the experiment with MCF7 breast; 16.5% with HCT-116 colon; 35.7% with HCC-2998 colon; 34.8% with KM12 colon.
For the compound `COc1cc(/C=C/C(=O)c2cc(-c3ccccc3)ccc2O)cc(OC)c1OC`, the growth in the experiment with SR leukemia is 43.4%; in the experiment with RPMI-8226 leukemia, 12.3%; in the experiment on OVCAR-8 ovarian, 60.8%; with OVCAR-5 ovarian it was 93.1%; in the experiment on OVCAR-4 ovarian it was 68%; in the experiment with SK-OV-3 ovarian, 71.3%. The growth with IGROV1 ovarian is 83%; in the experiment on OVCAR-3 ovarian, 77.2%; with NCI/ADR-RES ovarian, 69.4%; in the experiment with T-47D breast, 43.4%; in the experiment on BT-549 breast it was 88.8%; with SW-620 colon, 81.9%. For the same compound, the growth in the experiment with MCF7 breast was 47%; in the experiment on HCT-116 colon, 61.3%; in the experiment on HCC-2998 colon, 97%; in the experiment on KM12 colon, 78.6%.
As to `CCOc1ccc(-n2cc(-c3ccc(N(C)C)cc3)[n+]3c2CCCCC3)cc1`, the growth in the experiment with SR leukemia was 27.3%; in the experiment with RPMI-8226 leukemia, 6.41% (active); in the experiment with OVCAR-8 ovarian, 12.2%; in the experiment on OVCAR-5 ovarian, 40%; with OVCAR-4 ovarian, 9.15% (active); in the experiment with SK-OV-3 ovarian, -5.85% (active). In addition, the growth is 21.8% in the experiment with OVCAR-3 ovarian; 28.5% with HS 578T breast; 92.8% with NCI/ADR-RES ovarian; 0.571% (active) in the experiment with T-47D breast; -1.7% (active) in the experiment on BT-549 breast; 15.1% with MDA-MB-435 melanoma. In addition, the growth is 19.1% with SW-620 colon; 5.05% (active) in the experiment with MCF7 breast; 0.582% (active) with HCT-116 colon; 21.3% with HCC-2998 colon; 14.3% in the experiment on KM12 colon.
For `CN(C)c1ccc2c(c1)OC(N)=C(C#N)C2c1ccc2c(c1)CCO2` (stereo not given), the growth is 38.2% in the experiment with SR leukemia; 32.9% with RPMI-8226 leukemia; 24.1% in the experiment with OVCAR-8 ovarian; 57.2% in the experiment on OVCAR-5 ovarian; 48.3% in the experiment with OVCAR-4 ovarian; 32.2% in the experiment on SK-OV-3 ovarian. In addition, the growth in the experiment with OVCAR-3 ovarian is -3.4% (active); with HS 578T breast, 23.1%; with NCI/ADR-RES ovarian, 3% (active); in the experiment with T-47D breast, 66.8%; in the experiment on BT-549 breast, 16.7%; with MDA-MB-435 melanoma, 0.989% (active). Besides, the growth with SW-620 colon is 31.9%; in the experiment on MCF7 breast, 16.9%; in the experiment with HCT-116 colon it was 5.3% (active); in the experiment on HCC-2998 colon it was 36.8%; with KM12 colon it was 24.2%.
For `CCOC(=O)C1=C(Nc2ccc(OC)cc2)C(N)=NC1=N`, the growth is 4.05% (active) in the experiment on SR leukemia; 24.7% in the experiment on RPMI-8226 leukemia; 54.5% in the experiment on OVCAR-8 ovarian; 65.6% with OVCAR-5 ovarian; 59.8% in the experiment on OVCAR-4 ovarian; 34.1% with SK-OV-3 ovarian. Also, the growth was 17% in the experiment on OVCAR-3 ovarian; 48.5% in the experiment with HS 578T breast; 28.4% in the experiment on NCI/ADR-RES ovarian; 47.5% with T-47D breast; 56.2% in the experiment on BT-549 breast; -43.1% (active) in the experiment with MDA-MB-435 melanoma. Further, the growth with SW-620 colon is 25.2%; in the experiment on MCF7 breast it was 13.7%; in the experiment on HCT-116 colon, 34.5%; in the experiment on HCC-2998 colon, 81%; in the experiment with KM12 colon, 30.2%.
As to `CC(=O)Nc1ccc(Sc2ccc(NC(C)=O)cc2)cc1`, the growth in the experiment on SR leukemia was 92.9%; with RPMI-8226 leukemia it was 99%; in the experiment with OVCAR-8 ovarian, 94.7%; in the experiment on OVCAR-5 ovarian it was 95.8%; in the experiment with OVCAR-4 ovarian it was 102%; with SK-OV-3 ovarian, 82%. Also, the growth in the experiment on OVCAR-3 ovarian was 102%; in the experiment with HS 578T breast it was 104%; in the experiment with NCI/ADR-RES ovarian, 95.7%; in the experiment with T-47D breast, 70.6%; with BT-549 breast it was 95.5%; with MDA-MB-435 melanoma, 104%. Further, the growth was 104% in the experiment on SW-620 colon; 97.7% in the experiment on MCF7 breast; 98.5% in the experiment on HCT-116 colon; 97.2% in the experiment with HCC-2998 colon; 96.5% in the experiment on KM12 colon.
Turning to `O=C1CC[C@@H](C(=O)N[C@H]2CSSC[C@@H](C(=O)NCCc3ccccc3)NC(=O)[C@H](Cc3ccccc3)NC(=O)[C@@H]3CCCN3C(=O)[C@@H]3CCCN3C2=O)N1`, the growth in the experiment with SR leukemia is 94.5%; in the experiment with RPMI-8226 leukemia it was 108%; with OVCAR-8 ovarian, 104%; with OVCAR-5 ovarian, 90.4%; with OVCAR-4 ovarian, 105%; with SK-OV-3 ovarian it was 97.5%. Besides, the growth with OVCAR-3 ovarian was 104%; in the experiment with HS 578T breast, 101%; with NCI/ADR-RES ovarian, 99.8%; with T-47D breast it was 25.3%; in the experiment with BT-549 breast, 106%; with MDA-MB-435 melanoma, 109%. Besides, the growth in the experiment on SW-620 colon is 102%; with MCF7 breast, 95.8%; in the experiment on HCT-116 colon, 95.8%; in the experiment with HCC-2998 colon it was 94.3%; in the experiment with KM12 colon, 105%.

These data come from PubChem BioAssay (NCI).
